Drawing on PMC7862700, “An all-to-all approach to the identification of sequence-specific readers for epigenetic DNA modifications on cytosine”, this text covers binding signal for one sequence.

Holding throughout (assay): DAPPL (digital affinity profiling via proximity ligation, sequencing); 10 mM Tris-HCl pH 7.5, 50 mM NaCl, 1 mM DTT, 4% glycerol, room temperature, 30 min; GST-TFs on glutathione beads, 16-mer random dsDNA library, 0.1% formaldehyde crosslink after washing; high values mean tight binding
One test addresses T1, FEV (Homo sapiens, UniProt Q99581 1-238).
T1 sequence: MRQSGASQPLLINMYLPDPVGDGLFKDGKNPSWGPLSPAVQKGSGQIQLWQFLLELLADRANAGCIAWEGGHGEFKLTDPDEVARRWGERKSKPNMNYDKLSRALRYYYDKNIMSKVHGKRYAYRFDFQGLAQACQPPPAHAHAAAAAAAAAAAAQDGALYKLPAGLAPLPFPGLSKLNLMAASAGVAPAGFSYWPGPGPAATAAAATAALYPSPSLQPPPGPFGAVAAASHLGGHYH
The conditions noted are these: protein: recombinant; tags: N-terminal GST; dsDNA, one strand shown. Summed up:
(§1)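 Beads coated with glutathione captured GST-fused human transcription factors that had been expressed in yeast, and the factors were then given DNA barcodes and pooled with a tag-only sample. The pools were incubated with 200 nmole of a random double-stranded 16-mer DNA library in Tris/NaCl/DTT/glycerol buffer for 30 min at room temperature, washed, crosslinked with 0.1% formaldehyde and proximity-ligated with BsaI/T4 ligase at 37 °C for 1 h. PCR amplification and Illumina NextSeq500 sequencing came last. Binding signal is each hexamer's read frequency for a factor divided by its frequency for the tag-only sample.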

The target of another test is ETV5 (Homo sapiens, UniProt P41161 1-510). To be noted: protein: recombinant; tags: N-terminal GST; dsDNA, one strand shown. Summed up: as §1
Another test has as its target HSF1 (Homo sapiens, UniProt Q00613 1-529). To be noted: protein: recombinant; tags: N-terminal GST; chain copies: 3; dsDNA, one strand shown. Summed up: as §1
A further test addresses T2, SPIC (Homo sapiens, UniProt Q8N5J4 1-248).
T2 sequence: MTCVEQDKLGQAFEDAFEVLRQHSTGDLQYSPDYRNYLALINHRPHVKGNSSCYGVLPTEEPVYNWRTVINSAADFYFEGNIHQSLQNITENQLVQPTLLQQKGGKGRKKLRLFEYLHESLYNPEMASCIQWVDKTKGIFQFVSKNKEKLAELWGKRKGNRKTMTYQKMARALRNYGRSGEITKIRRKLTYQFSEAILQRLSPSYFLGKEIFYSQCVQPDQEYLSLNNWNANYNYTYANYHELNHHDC
To be noted: protein: recombinant; tags: N-terminal GST; dsDNA, one strand shown. Summed up:
as §1

In a further test the target is ELF4 (Homo sapiens, UniProt Q99607 1-663). To be noted: protein: recombinant; tags: N-terminal GST; dsDNA, one strand shown. Summed up: as §1
The next test has as its target T3, ELK4 (Homo sapiens, UniProt P28324-2 1-405).
T3 sequence: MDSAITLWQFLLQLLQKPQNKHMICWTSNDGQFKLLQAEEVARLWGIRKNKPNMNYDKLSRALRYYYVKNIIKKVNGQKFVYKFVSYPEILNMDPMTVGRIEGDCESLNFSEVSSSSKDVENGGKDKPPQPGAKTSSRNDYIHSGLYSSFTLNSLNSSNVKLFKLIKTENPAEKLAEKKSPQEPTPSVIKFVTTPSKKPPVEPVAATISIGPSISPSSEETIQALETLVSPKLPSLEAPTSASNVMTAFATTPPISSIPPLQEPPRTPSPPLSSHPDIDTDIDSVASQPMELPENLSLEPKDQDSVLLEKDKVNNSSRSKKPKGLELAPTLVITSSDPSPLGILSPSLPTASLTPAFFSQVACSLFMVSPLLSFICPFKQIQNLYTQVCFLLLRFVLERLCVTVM
The conditions noted are these: protein: recombinant; tags: N-terminal GST; dsDNA, one strand shown. The method in brief: as §1

A further test deals with T4, ETV2 (Homo sapiens, UniProt O00321 1-342).
T4 sequence: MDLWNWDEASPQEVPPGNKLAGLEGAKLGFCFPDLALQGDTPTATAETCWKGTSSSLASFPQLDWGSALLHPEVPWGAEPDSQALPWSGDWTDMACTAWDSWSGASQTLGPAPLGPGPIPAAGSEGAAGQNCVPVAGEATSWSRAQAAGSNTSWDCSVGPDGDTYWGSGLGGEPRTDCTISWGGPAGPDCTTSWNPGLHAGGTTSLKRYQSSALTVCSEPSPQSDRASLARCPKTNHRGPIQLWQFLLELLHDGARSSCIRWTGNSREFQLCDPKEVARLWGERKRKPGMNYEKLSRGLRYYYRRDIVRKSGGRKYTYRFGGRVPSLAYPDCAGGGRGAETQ
To be noted: protein: recombinant; tags: N-terminal GST; dsDNA, one strand shown. The method in brief: as §1

In the next test the target is T5, ELF3 (Homo sapiens, UniProt P78545 1-371).
T5 sequence: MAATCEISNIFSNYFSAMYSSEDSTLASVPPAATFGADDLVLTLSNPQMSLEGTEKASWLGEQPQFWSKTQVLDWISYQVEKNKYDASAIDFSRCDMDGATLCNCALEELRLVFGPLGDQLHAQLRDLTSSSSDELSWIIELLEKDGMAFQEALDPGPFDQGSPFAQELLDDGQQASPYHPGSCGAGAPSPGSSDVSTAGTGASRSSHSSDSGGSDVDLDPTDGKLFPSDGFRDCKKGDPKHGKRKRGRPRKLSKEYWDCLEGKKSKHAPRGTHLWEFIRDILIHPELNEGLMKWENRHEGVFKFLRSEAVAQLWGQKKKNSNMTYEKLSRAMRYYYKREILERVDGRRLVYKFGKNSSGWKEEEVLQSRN
The conditions noted are these: protein: recombinant; tags: N-terminal GST; dsDNA, one strand shown. Summed up: as §1

For another test, the target named is CRX (Homo sapiens, UniProt O43186 1-299). To be noted: protein: recombinant; tags: N-terminal GST; dsDNA, one strand shown. Summed up:
as §1

In the next test the target is ETV1 (Homo sapiens, UniProt P50549 1-477). To be noted: protein: recombinant; tags: N-terminal GST; dsDNA, one strand shown. Summed up: as §1
A further test concerns the target T6, ERF (Homo sapiens, UniProt P50548 1-548).
T6 sequence: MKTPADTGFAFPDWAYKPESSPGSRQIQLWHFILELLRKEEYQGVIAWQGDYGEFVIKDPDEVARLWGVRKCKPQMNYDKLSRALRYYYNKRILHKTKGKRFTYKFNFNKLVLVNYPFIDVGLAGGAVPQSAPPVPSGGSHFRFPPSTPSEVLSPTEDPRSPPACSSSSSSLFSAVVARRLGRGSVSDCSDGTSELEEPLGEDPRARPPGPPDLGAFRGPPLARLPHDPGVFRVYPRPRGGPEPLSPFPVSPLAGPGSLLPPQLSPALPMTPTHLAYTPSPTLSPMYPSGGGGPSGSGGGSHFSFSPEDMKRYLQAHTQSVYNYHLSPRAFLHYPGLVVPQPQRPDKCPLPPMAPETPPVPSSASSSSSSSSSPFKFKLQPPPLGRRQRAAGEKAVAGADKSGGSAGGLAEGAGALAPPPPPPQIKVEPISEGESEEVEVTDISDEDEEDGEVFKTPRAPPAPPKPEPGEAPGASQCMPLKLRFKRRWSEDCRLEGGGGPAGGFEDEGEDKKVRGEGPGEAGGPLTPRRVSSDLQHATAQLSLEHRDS
To be noted: protein: recombinant; tags: N-terminal GST; dsDNA, one strand shown. The method in brief: as §1

Another test has as its target T7, ETV3L (Homo sapiens, UniProt Q6ZN32 1-361).
T7 sequence: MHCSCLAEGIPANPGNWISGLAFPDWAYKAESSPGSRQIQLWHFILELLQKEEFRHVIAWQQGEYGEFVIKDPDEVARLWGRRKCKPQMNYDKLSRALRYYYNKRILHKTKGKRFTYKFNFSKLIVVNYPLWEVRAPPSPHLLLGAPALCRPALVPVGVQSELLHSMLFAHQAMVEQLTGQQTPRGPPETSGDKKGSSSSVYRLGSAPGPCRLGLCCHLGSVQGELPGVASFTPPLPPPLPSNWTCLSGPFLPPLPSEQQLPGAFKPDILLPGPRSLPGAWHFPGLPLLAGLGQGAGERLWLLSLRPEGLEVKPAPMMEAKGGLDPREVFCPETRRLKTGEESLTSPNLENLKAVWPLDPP
The conditions noted are these: protein: recombinant; tags: N-terminal GST; dsDNA, one strand shown. Summed up: as §1

The next test has as its target T8, ETS2 (Homo sapiens, UniProt P15036 1-469).
T8 sequence: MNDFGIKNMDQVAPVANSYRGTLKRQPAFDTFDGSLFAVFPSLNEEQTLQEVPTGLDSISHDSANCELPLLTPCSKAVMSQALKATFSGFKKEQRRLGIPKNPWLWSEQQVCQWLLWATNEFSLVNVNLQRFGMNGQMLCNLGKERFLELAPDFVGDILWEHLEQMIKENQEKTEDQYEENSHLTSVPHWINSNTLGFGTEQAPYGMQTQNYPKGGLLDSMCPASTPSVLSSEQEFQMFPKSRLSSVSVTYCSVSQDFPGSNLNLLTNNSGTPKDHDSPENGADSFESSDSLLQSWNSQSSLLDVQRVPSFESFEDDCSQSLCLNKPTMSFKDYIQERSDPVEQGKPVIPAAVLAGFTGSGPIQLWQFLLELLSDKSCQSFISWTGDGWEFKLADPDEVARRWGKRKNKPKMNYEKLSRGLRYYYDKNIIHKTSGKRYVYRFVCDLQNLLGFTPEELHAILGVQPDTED
The conditions noted are these: protein: recombinant; tags: N-terminal GST; dsDNA, one strand shown. Summed up: as §1

For a further test, the target named is T9, SPDEF (Homo sapiens, UniProt O95238 1-335).
T9 sequence: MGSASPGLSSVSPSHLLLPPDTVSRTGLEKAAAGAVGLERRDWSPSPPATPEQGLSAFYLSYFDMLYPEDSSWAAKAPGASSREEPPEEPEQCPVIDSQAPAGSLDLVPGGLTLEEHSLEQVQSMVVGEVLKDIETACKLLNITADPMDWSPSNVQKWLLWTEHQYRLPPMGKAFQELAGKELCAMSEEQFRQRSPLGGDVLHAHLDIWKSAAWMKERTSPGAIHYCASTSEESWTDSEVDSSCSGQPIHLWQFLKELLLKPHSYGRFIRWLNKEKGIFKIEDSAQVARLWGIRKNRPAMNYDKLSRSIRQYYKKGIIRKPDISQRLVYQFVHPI
To be noted: protein: recombinant; tags: N-terminal GST; dsDNA, one strand shown. Summed up: as §1

The next test deals with T10, ETV7 (Homo sapiens, UniProt Q9Y603 1-341).
T10 sequence: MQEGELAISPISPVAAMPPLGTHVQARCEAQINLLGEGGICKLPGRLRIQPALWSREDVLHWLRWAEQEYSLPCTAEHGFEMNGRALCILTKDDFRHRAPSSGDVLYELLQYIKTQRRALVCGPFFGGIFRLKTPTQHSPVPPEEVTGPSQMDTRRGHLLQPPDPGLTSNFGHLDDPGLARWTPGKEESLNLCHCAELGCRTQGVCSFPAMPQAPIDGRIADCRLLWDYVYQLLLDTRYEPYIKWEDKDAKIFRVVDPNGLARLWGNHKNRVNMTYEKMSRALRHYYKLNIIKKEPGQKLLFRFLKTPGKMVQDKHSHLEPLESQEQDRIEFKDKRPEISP
To be noted: protein: recombinant; tags: N-terminal GST; dsDNA, one strand shown. Summed up:
as §1

The target in a further test is T11, ELF5 (Homo sapiens, UniProt Q9UKW6-2 1-255).
T11 sequence: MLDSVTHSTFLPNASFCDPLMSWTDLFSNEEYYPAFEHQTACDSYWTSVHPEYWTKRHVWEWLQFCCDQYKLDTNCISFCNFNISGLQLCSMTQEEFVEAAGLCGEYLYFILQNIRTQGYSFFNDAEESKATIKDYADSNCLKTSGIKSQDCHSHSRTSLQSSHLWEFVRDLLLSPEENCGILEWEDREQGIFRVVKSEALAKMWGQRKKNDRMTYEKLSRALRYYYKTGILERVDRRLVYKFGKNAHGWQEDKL
To be noted: protein: recombinant; tags: N-terminal GST; dsDNA, one strand shown. The method in brief: as §1

The target in the next test is T12, ETV3 (Homo sapiens, UniProt P41162-2 1-143).
T12 sequence: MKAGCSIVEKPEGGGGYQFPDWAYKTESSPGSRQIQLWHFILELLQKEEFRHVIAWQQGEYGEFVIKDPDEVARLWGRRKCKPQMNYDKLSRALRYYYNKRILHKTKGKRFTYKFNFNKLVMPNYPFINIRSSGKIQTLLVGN
The conditions noted are these: protein: recombinant; tags: N-terminal GST; dsDNA, one strand shown. Summed up:
as §1

Another test deals with ETV6 (Homo sapiens, UniProt P41212 1-452). To be noted: protein: recombinant; tags: N-terminal GST; dsDNA, one strand shown. Summed up: as §1
Chain of ETV6 (P41212 whole entry): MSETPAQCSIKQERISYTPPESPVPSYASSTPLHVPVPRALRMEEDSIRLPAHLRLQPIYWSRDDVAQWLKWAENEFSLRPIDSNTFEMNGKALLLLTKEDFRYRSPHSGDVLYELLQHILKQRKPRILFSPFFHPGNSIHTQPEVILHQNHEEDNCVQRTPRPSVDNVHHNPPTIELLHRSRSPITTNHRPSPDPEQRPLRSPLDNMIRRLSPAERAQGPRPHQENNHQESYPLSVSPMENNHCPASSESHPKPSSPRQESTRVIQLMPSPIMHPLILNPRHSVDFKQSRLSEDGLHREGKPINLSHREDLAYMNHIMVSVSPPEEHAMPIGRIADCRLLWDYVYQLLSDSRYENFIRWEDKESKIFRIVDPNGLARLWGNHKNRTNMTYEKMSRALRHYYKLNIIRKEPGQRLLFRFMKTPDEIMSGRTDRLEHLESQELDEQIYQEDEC

Chain of ETV5 (P41161 whole entry): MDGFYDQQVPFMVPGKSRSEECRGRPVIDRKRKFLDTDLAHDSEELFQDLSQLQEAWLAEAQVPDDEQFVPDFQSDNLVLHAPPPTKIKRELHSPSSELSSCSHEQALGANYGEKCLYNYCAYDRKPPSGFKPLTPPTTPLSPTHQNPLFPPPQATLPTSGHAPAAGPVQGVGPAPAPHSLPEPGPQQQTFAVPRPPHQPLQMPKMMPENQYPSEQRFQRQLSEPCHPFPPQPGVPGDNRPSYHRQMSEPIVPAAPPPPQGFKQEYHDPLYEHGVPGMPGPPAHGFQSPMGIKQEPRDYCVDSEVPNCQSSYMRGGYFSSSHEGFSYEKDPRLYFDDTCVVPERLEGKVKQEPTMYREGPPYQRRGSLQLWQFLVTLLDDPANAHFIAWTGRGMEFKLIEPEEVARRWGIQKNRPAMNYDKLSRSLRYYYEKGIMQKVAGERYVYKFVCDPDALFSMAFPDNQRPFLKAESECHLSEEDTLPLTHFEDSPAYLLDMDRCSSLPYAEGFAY
Chain of ELF4 (Q99607 whole entry): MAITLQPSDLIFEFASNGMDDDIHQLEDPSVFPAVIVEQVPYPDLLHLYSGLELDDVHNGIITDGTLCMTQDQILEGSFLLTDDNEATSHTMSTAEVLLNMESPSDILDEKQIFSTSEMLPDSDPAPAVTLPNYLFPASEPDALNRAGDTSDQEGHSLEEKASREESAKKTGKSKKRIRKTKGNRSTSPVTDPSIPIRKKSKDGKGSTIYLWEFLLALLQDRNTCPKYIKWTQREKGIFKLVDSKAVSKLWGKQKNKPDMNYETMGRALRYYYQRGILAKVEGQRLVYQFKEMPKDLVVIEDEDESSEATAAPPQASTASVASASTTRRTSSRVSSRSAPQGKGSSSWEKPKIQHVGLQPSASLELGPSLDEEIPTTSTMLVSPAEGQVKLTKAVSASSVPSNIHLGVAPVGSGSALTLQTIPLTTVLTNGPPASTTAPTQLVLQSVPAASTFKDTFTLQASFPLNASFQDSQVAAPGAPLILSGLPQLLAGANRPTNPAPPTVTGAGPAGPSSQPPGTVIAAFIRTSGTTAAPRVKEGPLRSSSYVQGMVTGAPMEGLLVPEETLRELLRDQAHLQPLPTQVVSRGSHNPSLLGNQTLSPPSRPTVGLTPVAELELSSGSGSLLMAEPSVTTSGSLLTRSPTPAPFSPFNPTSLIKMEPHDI
Chain of CRX (O43186 whole entry): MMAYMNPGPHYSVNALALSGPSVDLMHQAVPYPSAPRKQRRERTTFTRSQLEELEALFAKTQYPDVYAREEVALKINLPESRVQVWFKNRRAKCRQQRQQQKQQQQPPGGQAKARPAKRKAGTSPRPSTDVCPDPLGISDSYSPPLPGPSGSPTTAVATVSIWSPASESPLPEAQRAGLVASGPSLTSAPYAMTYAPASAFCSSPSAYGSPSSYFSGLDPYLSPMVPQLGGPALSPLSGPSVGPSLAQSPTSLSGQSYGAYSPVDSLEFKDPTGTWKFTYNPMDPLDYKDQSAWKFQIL
Chain of ETV1 (P50549 whole entry): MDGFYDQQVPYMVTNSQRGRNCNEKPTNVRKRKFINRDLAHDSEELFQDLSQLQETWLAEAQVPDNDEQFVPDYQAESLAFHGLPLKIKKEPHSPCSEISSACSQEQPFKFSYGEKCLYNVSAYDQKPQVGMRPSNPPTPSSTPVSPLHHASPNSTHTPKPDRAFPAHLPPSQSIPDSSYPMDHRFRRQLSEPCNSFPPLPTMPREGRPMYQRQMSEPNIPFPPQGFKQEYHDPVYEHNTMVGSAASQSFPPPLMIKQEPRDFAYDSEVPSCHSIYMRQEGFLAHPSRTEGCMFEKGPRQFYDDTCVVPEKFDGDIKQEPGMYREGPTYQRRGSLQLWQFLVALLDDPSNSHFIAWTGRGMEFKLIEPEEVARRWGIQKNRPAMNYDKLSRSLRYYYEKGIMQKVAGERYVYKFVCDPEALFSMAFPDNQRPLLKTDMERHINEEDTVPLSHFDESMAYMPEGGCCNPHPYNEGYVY
Chain of HSF1 (Q00613 whole entry): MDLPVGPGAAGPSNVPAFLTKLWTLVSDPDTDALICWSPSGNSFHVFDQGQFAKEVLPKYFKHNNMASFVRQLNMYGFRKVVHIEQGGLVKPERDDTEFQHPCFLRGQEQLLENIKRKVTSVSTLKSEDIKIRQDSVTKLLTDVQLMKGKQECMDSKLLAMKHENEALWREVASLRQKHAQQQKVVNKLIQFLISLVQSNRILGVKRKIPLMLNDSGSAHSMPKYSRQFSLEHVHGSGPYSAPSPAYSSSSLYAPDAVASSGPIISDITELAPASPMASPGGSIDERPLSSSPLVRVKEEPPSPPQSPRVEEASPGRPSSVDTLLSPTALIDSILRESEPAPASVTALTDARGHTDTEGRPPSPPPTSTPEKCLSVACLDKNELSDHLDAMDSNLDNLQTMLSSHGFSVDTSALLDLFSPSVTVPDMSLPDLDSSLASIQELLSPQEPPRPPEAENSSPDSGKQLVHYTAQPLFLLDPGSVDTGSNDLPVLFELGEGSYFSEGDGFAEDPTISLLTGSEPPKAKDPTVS

On to ACTACT, for which the binding signal is 1.3 fold enrichment (6-mer frequency, TF over GST control) in the test with FEV; 1.19 fold enrichment (6-mer frequency, TF over GST control) with ETV5; 1.12 fold enrichment (6-mer frequency, TF over GST control) with HSF1; 1.26 fold enrichment (6-mer frequency, TF over GST control) in the test with SPIC; 1.22 fold enrichment (6-mer frequency, TF over GST control) in the test with ELF4; 1.36 fold enrichment (6-mer frequency, TF over GST control) in the test with ELK4. The binding signal in the test with ETV2 is 1.44 fold enrichment (6-mer frequency, TF over GST control); with ELF3 it was 1.24 fold enrichment (6-mer frequency, TF over GST control); with CRX, 1.11 fold enrichment (6-mer frequency, TF over GST control); with ETV1, 1.14 fold enrichment (6-mer frequency, TF over GST control); with ERF, 1.33 fold enrichment (6-mer frequency, TF over GST control); with ETV3L it was 1.37 fold enrichment (6-mer frequency, TF over GST control). In addition, the binding signal was 1.25 fold enrichment (6-mer frequency, TF over GST control) with ETS2; 1.15 fold enrichment (6-mer frequency, TF over GST control) with SPDEF; 1.35 fold enrichment (6-mer frequency, TF over GST control) with ETV7; 1.34 fold enrichment (6-mer frequency, TF over GST control) in the test with ELF5; 1.13 fold enrichment (6-mer frequency, TF over GST control) with ETV3; 1.27 fold enrichment (6-mer frequency, TF over GST control) with ETV6.
